Data on 58 compounds can be found in PubChem BioAssay AID449762 (Southern Research Specialized Biocontainment Screening …, 2010).

Screen size: about 330,000 compounds; about 1,900 (0.58%) were called active. Not shown: some 4% with an inconclusive outcome. These entries were drawn from the full list. Measured potencies and affinities stand elsewhere. Unmarked numbers belong to inactive results. Cut-off read from the data, not from the text of the source: inconclusive = inhibition above about 70% without an active follow-up result; inactive = below that.

The nature of this experiment: M. tuberculosis growth inhibition, HTS (AID 449762).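 Note: bacterial growth assessed after seven days of incubation.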 As to conditions: M. tuberculosis H37Rv growth inhibition, 7H9 media; at 25 µM; stronger effect = higher value.
Regarding `Cc1cc(C)cc(OCC(=O)N2Cc3ccccc3CC2C(=O)O)c1` (stereo not drawn), the inhibition is 10.5%. For `CC(CC(=O)Nc1ccc(-c2ccno2)cc1)n1cccn1` (stereo not drawn), the inhibition was 21.4%.

On to `Cc1ccc(CNC(=O)COC(=O)c2cc(=O)[nH]c3ccccc23)cc1`, for which the inhibition is 6.93%. In the case of `N#Cc1ccccc1/C=N/Nc1nc(-c2ccccc2)c2cc(Cl)ccc2n1` it was -2.26%. In the case of `N#Cc1ccccc1/C=N/Nc1nc(-c2ccccc2)c2cc(Br)ccc2n1` it was 6.43%. The value for `COCCNC(=S)Nc1ccc2nc(N3CCOCC3)cc(C)c2c1` was -5.25%. Take `O=C(COC(=O)CNC(=O)c1ccc(Cl)c([N+](=O)[O-])c1)NCC1CCCO1` (stereo not drawn): the inhibition is -15.8%. With `Cc1nn2c(N3CCCC3)cc(C(C)C)nc2c1-c1ccccc1`, the inhibition was 2.45%.

For the compound `Cc1cc(NCCC(C)C)n2nc(C)c(-c3ccccc3)c2n1`, the inhibition is 67.4%.

With `CCS(=O)(=O)Nc1ccc(C2=NN(C(=O)c3ccco3)C(c3cccc(F)c3)C2)cc1` (stereo not drawn), the inhibition is 23.2%. The value for `Cn1nc(C(F)(F)F)c2cc(NC(=O)OCc3ccc(F)cc3)sc21` was 10.2%; that for `COc1ccc(COC(=O)Nc2cc3c(C(F)(F)F)nn(C)c3s2)cc1` was -0.32%; that for `CC1CCC(NC(=O)c2ccc(NS(=O)(=O)c3ccc4[nH]c(=O)[nH]c4c3)cc2)CC1` (stereo not drawn) was -6.1%.

For the compound `CC1(c2nnc(-c3ccccc3)o2)CC(c2ccc([N+](=O)[O-])cc2)=NO1` (stereo not drawn), the inhibition is -0.65%. `COC(=O)c1ccc(NC(=O)c2ccc[n+]([O-])c2)cc1`: the inhibition is -4.13%.

As for `c1ccc2nc3c(nc2c1)OCC1CCCCN31` (stereo not drawn), the inhibition is 3.14%. In the case of `CC1(C(=O)N(CC(=O)NC2CCCC2)Cc2ccc(Cl)cc2)CC(=O)N=C2C=CC=CN21` (stereo not drawn) it was -2.69%.

Consider `Cc1ccccc1NC(=O)NC(N)=O`, for which the inhibition is -2.65%. Turning to `Cc1ccc(-c2csc(/C(C#N)=C/Nc3ccc4c(c3)OCCO4)n2)cc1`, the inhibition is 7%.

For the compound `CCN(CC)CCOC(=O)c1ccc(N/C=C(/C#N)c2nc(-c3cc4ccccc4oc3=O)cs2)cc1`, the inhibition is 9.42%. In the case of `Cc1cc(CN(C)C(=O)c2ccc3nc(Cc4ccccc4F)oc3c2)n[nH]1` it was -6.04%. In the case of `Cc1cccc(C(=O)OCC(=O)N(C)CC(=O)Nc2ccc(Cl)c(C(F)(F)F)c2)c1` it was 1.53%; in that of `Cc1ccc(-c2cc(C(=O)N3CCOCC3)no2)cc1`, 6.22%; in that of `CNC(=O)c1cccnc1Nc1cccc(C(F)(F)F)c1`, -4.06%. The value for `O=C(O)c1cccnc1Nc1cccc(C(F)(F)F)c1` was -0.01%; that for `Cc1ccc(C(=O)N(CC(=O)NC2CCCC2)c2cccc(F)c2)s1` was 9.2%. Regarding `CN1CCN(c2cc(-c3cc(O)c4ncccc4c3)ccn2)CC1`, the inhibition is 28.5%. In the case of `CN(C)CCCNC(=O)c1ccc(-c2cc(O)c3ncccc3c2)cc1` it was 3.92%; in that of `CC1(c2cccc(Br)c2)NC(=O)N(CC(=O)NC2CCCCC2)C1=O` (stereo not drawn), 3%; in that of `CCCCN1C(=O)c2ccc(C(=O)OCC(=O)NCCc3ccc(S(N)(=O)=O)cc3)cc2C1=O`, -4.61%. In the case of `O=C(NCC(c1cccs1)N1CCOCC1)c1cccc([N+](=O)[O-])c1` (stereo not drawn) it was -5.61%; in that of `O=C(NCC(c1cccs1)N1CCOCC1)c1ccc([N+](=O)[O-])cc1` (stereo not drawn), 2.63%. The value for `CCOc1ccc(NC(=O)CN(C)C(=O)Cc2ccsc2)cc1OCC` was -3.21%; that for `CCOC(=O)Cn1cnc2c(nnn2-c2ccc(OC)cc2)c1=O` was -2.34%; that for `CCOc1cc(/C=C2\N=C(C)OC2=O)cc(Cl)c1OCC(=O)OC` was -3.74%. Turning to `O=C(C1CCCN1S(=O)(=O)c1cccc2nsnc12)N1CCCCCC1` (stereo not drawn), the inhibition was 2.56%. The value for `Cc1nnc(SCC(=O)NCc2ccc(F)cc2)[nH]c1=O` was 0.54%; that for `O=S(Cc1ccc(Br)cc1)Cc1nnc(SCc2c(Cl)cccc2Cl)n1-c1ccccc1` (stereo not drawn) was -2.91%; that for `O=S(Cc1ccc(Br)cc1)Cc1nnc(SCc2ccc(Br)cc2)n1-c1ccccc1` (stereo not drawn) was 57%. In the case of `CCOC(=O)c1ccc(S(=O)(=O)NNC(=O)Cc2csc(C)n2)cc1` it was 1.7%; in that of `CCOc1ccc(CCNC(=O)c2cccc(S(=O)(=O)N3CC(C)OC(C)C3)c2)cc1OCC` (stereo not drawn), 2.57%; in that of `CC(=O)Nc1ccc(N2CCN(c3ccc(C(F)(F)F)cn3)CC2)nc1`, 17.9%.

As to `CC(C)(C)C(=O)Nc1ccc(N2CCN(c3ccc(C(F)(F)F)cn3)CC2)nc1`, the inhibition was -0.97%. The value for `c1ccc2c(c1)ncn2CCCOc1ccc2c(c1)CCC2` was 68.5%; that for `c1ccc(OCCCCn2cnc3ccccc32)cc1` was 4.06%; that for `O=C(O)CCCC(=O)N1N=C(c2ccccc2)CC1c1ccc2nccnc2c1` (stereo not drawn) was 0.01%.

For the compound `O=C(N/C(=C\c1cccc([N+](=O)[O-])c1)C(=O)N1CCCCC1)c1cccs1`, the inhibition was -1.22%. The value for `COCC(=O)NC(c1ccccc1)c1ccccc1` was 1.57%; that for `O=C(c1c[nH]c2ccccc12)C(O)C(c1ccccc1)N1CCOCC1` (stereo not drawn) was -0.62%; that for `CCN1CCN(C(c2ccc(OC)cc2)C(O)C(=O)c2c[nH]c3ccccc23)CC1` (stereo not drawn) was 1.81%. In the case of `CCOc1ccccc1C(C(=O)NC1CCCCC1)N(C(=O)c1csnn1)C1CC1` (stereo not drawn), the inhibition is -6.88%. In the case of `CC1(C)CC(=O)c2c(O)cc(OCc3ccc([N+](=O)[O-])cc3)cc2O1` it was 8.3%; in that of `COC(=O)c1ccc(COc2cc(O)c3c(c2)OC(C)(C)CC3=O)cc1`, 20.4%. In the case of `N=C(c1ccc([N+](=O)[O-])cc1)N1CCCCC1` it was 8.06%; in that of `O=C1CCN(Cc2ccccc2)CCN1CCSc1ccccc1`, -0.68%; in that of `CCOc1ccccc1N(CC(=O)Nc1ccc2c(c1)OCO2)S(C)(=O)=O`, -15.7%. In the case of `O=C(Nc1cc(-c2nc3ncccc3o2)ccc1Cl)c1ccc([N+](=O)[O-])o1` it was -1.99%; in that of `COc1ccc(C(=O)Nc2cccc(-c3nc4ncccc4o3)c2C)cc1`, 2.93%.
